Assay results reported in PubChem BioAssay (Tox21).
A number with no mark means an inactive call. Records with an inconclusive call do not appear. A call without a number means that no potency is given here. Active and inactive are the calls of the source. Unless noted, calls follow the shape of the full dose curve.

Tests used:
[1] = Nuclear factor erythroid 2-related factor 2/antioxidant responsive element (Nrf2/ARE) small molecule agonists: luciferase reporter gene qHTS assay in human keratinocytes (AID 1919969); also: nearly all actives have a fitted effect of over 35% in size
[2] = p53 small molecule agonists, cell-based qHTS assay with rat liver microsomes: qHTS cell viability counter screen (AID 1963580); also: nearly all actives have a fitted effect of over 45% in size
How it was run: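 Cytotoxicity counter screen: intracellular ATP read by CellTiter-Glo luminescence in the p53 reporter wells. HCT-116 p53RE-bla cells were treated for 16 h at 37 C alongside rat liver microsomes and NADPH, each 0.5 mg/mL final.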

[3] = biological target: Beta-2 adrenergic receptor (Homo sapiens) (UniProt P07550); assay: Adrenergic beta2 receptor (ADRB2) small molecule antagonists, cell-based qHTS assay (AID 1963592); also: series mostly up to about 92 µM; nearly all actives have a fitted effect of over 50% in size
Sequence of Beta-2 adrenergic receptor (Homo sapiens) (P07550 whole entry, looked up): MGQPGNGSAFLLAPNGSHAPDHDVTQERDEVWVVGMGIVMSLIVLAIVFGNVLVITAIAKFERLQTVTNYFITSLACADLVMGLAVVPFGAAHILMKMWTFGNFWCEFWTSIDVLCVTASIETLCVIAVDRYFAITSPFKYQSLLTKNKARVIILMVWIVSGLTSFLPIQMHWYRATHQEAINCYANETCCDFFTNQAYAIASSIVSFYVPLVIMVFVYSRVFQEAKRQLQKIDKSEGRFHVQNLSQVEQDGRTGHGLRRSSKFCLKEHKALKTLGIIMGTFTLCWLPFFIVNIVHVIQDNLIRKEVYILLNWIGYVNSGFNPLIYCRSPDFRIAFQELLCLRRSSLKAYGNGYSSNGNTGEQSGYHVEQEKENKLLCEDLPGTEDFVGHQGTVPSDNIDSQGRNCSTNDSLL
How it was run: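 Assay format: CHO-ADRB2 cells, 18-20hr seeding at 37C/5% CO2, then compound plus 1nM isoproterenol agonist mix for 0.5hr RT. Homogeneous time-resolved fluorescence cAMP detection after 1hr, expressed as 665/615 nm ratio.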

[4] = biological target: Beta-2 adrenergic receptor (Homo sapiens) (UniProt P07550); assay: Adrenergic beta2 receptor (ADRB2) small molecule agonists, cell-based qHTS assay (AID 1963593);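 also: CHO cells stably overexpressing human ADRB2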
How it was run: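 CHO cells stably over-expressing ADRB2 were plated overnight at 37C, then dosed with compounds plus a stimulation mix containing 100uM IBMX and 25uM Ro-20-1724 for 0.5hr at room temperature. cAMP was measured by HTRF competition, 1hr.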

[5] = biological target: D(2) dopamine receptor (Homo sapiens) (UniProt P14416); assay: Dopamine D2 receptor (DRD2) small molecule agonists, cell-based qHTS assay (AID 1963594); also: nearly all actives have a fitted effect of over 35% in size
Sequence of D(2) dopamine receptor (Homo sapiens) (P14416 whole entry, looked up): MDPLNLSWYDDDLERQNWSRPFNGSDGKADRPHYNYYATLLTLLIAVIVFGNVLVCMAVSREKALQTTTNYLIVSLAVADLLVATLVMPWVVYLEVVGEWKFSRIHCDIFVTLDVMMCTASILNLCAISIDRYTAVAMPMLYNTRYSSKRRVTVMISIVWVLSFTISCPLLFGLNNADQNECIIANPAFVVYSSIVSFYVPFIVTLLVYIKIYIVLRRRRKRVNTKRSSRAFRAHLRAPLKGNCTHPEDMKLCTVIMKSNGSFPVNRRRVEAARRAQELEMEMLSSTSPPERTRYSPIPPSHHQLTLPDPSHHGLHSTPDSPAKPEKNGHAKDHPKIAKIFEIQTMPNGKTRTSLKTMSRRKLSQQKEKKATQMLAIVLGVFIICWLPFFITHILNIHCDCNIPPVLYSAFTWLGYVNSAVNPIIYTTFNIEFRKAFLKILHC
How it was run: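 cAMP accumulation in DRD2-HEK293 cells measured by HTRF after 1 h detection; compounds added 10 min before NKH477 (200nM […]) forskolin-analogue stimulation, 30 min at room temperature, with Ro20-1724 present at 0.1 mM final.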

[6] = biological target: D(2) dopamine receptor (Homo sapiens) (UniProt P14416); assay: Dopamine D2 receptor (DRD2) small molecule antagonists, cell-based qHTS assay (AID 1963595; active = well fitted inhibition curve with a large enough effect in the signal ratio in the repeat runs, with a control signal flat; the % refers to the signal ratio)
How it was run: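 In this cell-based antagonist screen, compounds act for 10 min at room temperature before a 30 min challenge with 12 nM quinpirole and 200 nM NKH477. cAMP is quantified by HTRF competition in DRD2-HEK293 cells containing 0.1 mM Ro20-1724.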

[7] = biological target: Gonadotropin-releasing hormone receptor (Homo sapiens) (UniProt P30968); assay: Human gonadotropin-releasing hormone receptor (GnRHR) small molecule agonists, calcium flux assay in GnRHR-HEK293 cells (AID 1920063); also: nearly all actives have a fitted effect of over 35% in size
Sequence of Gonadotropin-releasing hormone receptor (Homo sapiens) (P30968 whole entry, looked up): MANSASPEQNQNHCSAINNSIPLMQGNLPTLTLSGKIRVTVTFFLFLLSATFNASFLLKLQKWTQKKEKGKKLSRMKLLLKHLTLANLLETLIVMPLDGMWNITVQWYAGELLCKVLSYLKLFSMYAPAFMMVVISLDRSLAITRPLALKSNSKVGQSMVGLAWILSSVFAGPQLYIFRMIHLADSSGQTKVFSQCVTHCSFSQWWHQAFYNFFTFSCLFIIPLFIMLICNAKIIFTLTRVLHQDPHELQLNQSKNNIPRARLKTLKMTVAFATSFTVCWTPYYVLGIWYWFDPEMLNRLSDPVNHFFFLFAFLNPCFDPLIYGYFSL
How it was run: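 Calcium flux, agonist mode, human GnRHR stably integrated in HEK293; dye 1 h at 37 C before compound; Ex/Em=480/540 kinetic read, 3 min; 15 concentrations, triplicate.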

[8] = biological target: KiSS-1 receptor (Homo sapiens) (UniProt Q969F8); assay: Human kisspeptin (KISS1R) small molecule agonists, calcium flux assay in KISS1R-HEK293 cells (AID 1920064; active = well fitted activation curve with a large enough effect in the repeat runs)
Sequence of KiSS-1 receptor (Homo sapiens) (Q969F8 whole entry, looked up): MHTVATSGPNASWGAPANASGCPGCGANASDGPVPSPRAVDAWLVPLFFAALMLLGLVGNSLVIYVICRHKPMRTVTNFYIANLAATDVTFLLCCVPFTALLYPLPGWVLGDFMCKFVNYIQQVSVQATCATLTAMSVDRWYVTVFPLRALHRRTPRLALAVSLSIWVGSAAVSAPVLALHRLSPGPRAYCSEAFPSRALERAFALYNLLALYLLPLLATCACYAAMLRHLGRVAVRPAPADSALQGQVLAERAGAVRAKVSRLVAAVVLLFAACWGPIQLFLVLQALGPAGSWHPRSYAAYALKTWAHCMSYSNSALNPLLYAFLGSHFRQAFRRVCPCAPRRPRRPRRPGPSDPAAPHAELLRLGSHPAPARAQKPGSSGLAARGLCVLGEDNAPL
How it was run: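 Triplicate 15-concentration series were applied to dye-loaded human KISS1R HEK293 cells, and agonist-evoked calcium fluorescence was captured for 3 min.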

[9] = G protein-coupled receptor (GPCR) small molecule agonists, calcium flux assay: HEK293 wild type cell line counter screen (AID 1920065)
How it was run: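 Non-specific calcium responders were flagged by adding DMSO-dissolved compounds to dye-loaded cells and reading 480/540 nm fluorescence each second for 3 min; ATP served as positive control.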

[10] = p53 small molecule agonists, cell-based qHTS assay with human liver microsomes (AID 1963577)
How it was run: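 Fluorescence of the beta-lactamase reporter in p53RE-bla cells, detected with LiveBLAzer substrate (2 h, room temperature, dark), served as the read-out after 16 h compound exposure at 37 C with human liver microsomes and NADPH, each 0.5 mg/mL final.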

[11] = p53 small molecule agonists, cell-based qHTS assay with rat liver microsomes (AID 1963578)
How it was run: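 Cells carrying a p53 response element–beta-lactamase reporter were plated and rested 5 h, then dosed with compound in DMSO plus rat liver microsomes and NADPH, each at 0.5 mg/mL final. After 16 h at 37 C, LiveBLAzer substrate was added for 2 h.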

[12] = p53 small molecule agonists, cell-based qHTS assay: qHTS cell viability counter screen (AID 1963581); also: nearly all actives have a fitted effect of over 45% in size
How it was run: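 Multiplexed with the reporter read, a CellTiter-Glo step (30 min, room temperature) gauges ATP-based viability of HCT-116 p53RE-bla cells after 16 h compound incubation at 37 C.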

[13] = biological target: 5-hydroxytryptamine receptor 2A (Homo sapiens) (UniProt P28223); assay: 5-hydroxytryptamine receptor 2A (HTR2A) small molecule antagonists, cell-based qHTS assay (AID 1963586); also: nearly all actives have a fitted effect of over 45% in size; also: potency is read from the fitted curve at half-maximal effect
Sequence of 5-hydroxytryptamine receptor 2A (Homo sapiens) (P28223 whole entry, looked up): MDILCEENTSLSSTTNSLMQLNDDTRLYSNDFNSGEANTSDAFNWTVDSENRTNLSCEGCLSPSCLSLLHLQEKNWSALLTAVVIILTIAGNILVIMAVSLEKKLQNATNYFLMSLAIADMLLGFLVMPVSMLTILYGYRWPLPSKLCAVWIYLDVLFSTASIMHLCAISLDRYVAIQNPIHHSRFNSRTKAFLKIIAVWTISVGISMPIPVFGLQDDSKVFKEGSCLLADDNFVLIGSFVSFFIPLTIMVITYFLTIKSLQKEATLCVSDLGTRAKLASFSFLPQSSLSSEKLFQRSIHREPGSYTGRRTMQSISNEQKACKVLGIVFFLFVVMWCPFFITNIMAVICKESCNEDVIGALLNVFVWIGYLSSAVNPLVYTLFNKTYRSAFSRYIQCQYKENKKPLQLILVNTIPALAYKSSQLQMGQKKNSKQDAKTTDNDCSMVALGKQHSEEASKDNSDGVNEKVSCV
How it was run: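 CHO cells stably expressing human HTR2A were plated for 18 h at 37 C, then loaded with calcium dye for 1 h. Compounds were preincubated 5 min at room temperature before DOI (4 nM solution) was added. Kinetic fluorescence was read for 3 min.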

[14] = biological target: 5-hydroxytryptamine receptor 2A (Homo sapiens) (UniProt P28223); assay: 5-hydroxytryptamine receptor 2A (HTR2A) small molecule agonists, cell-based qHTS assay (AID 1963587); also: nearly all actives have a fitted effect of over 30% in size
How it was run: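 Kinetic calcium-flux fluorescence (2 min, 1 sec intervals) after compound addition in agonist mode. HTR2A-CHO cells were cultured 18 h, then dye-loaded 1 h at 37 C.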

[15] = biological target: Muscarinic acetylcholine receptor M1 (Homo sapiens) (UniProt P11229); assay: Cholinergic receptor muscarinic 1 (CHRM1) small molecule antagonists, cell-based qHTS assay (AID 1963588); also: nearly all actives have a fitted effect of over 40% in size
Sequence of Muscarinic acetylcholine receptor M1 (Homo sapiens) (P11229 whole entry, looked up): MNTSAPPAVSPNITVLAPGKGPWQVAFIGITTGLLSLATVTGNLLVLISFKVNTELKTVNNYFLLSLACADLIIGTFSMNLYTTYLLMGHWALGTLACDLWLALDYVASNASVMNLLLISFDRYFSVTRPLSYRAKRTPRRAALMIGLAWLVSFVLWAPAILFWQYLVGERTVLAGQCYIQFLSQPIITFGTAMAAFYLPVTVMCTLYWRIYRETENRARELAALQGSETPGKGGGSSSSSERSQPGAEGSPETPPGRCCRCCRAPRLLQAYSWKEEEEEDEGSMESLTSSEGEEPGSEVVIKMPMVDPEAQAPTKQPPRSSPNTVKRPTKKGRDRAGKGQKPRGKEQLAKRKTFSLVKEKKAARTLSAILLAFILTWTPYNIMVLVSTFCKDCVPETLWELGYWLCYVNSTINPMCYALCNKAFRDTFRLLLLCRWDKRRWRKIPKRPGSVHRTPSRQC
How it was run: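 Compounds were tested at 15 concentrations in three independent runs. Dye-loaded CHRM1-CHO cells were exposed 5 min at room temperature before stimulation by acetylcholine added at 50nM. Intracellular calcium was read kinetically on FDSS for 3 min.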

[16] = biological target: Muscarinic acetylcholine receptor M1 (Homo sapiens) (UniProt P11229); assay: Cholinergic receptor muscarinic 1 (CHRM1) small molecule agonists, cell-based qHTS assay (AID 1963589); also: nearly all actives have a fitted effect of over 35% in size
How it was run: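 qHTS, 15-point titration, 3 independent runs: compounds pin-transferred onto dye-loaded CHRM1-CHO cells (human M1), calcium fluorescence followed every second to detect agonism.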

[17] = p53 small molecule agonists, cell-based qHTS assay with human liver microsomes: qHTS cell viability counter screen (AID 1963579); also: nearly all actives have a fitted effect of over 45% in size
How it was run: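 Cytotoxicity counter screen: p53RE-bla, 4,000 cells/well; 5 h settle, 37 C/5% CO2; cpd + HLM 0.5 mg/mL + NADPH 0.5 mg/mL (final); 16 h, 37 C; CellTiter-Glo, 30 min RT, luminescence.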

[18] = p53 small molecule agonists, cell-based qHTS assay (AID 1963582; active = well fitted activation curve with a large enough effect in the signal ratio in the repeat runs, not every such curve was filed as active; the % refers to the signal ratio)
How it was run: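 Beta-lactamase reporter cells (p53RE-bla) treated with compounds for 16 h at 37 C; FRET substrate, 2 h, room temperature; fluorescence intensity.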

[19] = cAMP Responsive Elements (CRE) small molecule agonists, cell-based qHTS assay (AID 1963590)
How it was run: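 Quantitative HTS for CRE agonists: HEK 293T CRE-bla cells, overnight plating, 3 h compound incubation at 37 C/5% CO2, then 2 h room-temperature LiveBLAzer B/G FRET substrate loading.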

[20] = cAMP Responsive Elements (CRE) small molecule antagonists, cell-based qHTS assay (AID 1963591; active = well fitted inhibition curve with a large enough effect in the signal ratio in the repeat runs, not every such curve was filed as active; the % refers to the signal ratio)
How it was run: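 Fluorescence intensity from cleaved LiveBLAzer B/G substrate (2 h, room temperature) quantified CRE-bla activity in HEK 293T cells exposed 3 h to compound with 0.25 uM final NKH477.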

Structure (SMILES)	Potency [1]	Potency [2]	Potency [3]	Potency [4]	Potency [5]	Potency [6]	Potency [7]	Potency [8]	Potency [9]	Potency [10]	Potency [11]	Potency [12]	Potency [13]	Potency [14]	Potency [15]	Potency [16]	Potency [17]	Potency [18]	Potency [19]	Potency [20]
CC[C@@]1(O)C(=O)OCc2c1cc1n(c2=O)Cc2cc3c(CN(C)C)c(O)ccc3nc2-1	inactive	inactive	inactive	inactive	inactive	inactive	–	–	–	–	–	–	–	–	–	–	–	–	–	–
O=Cc1ccc(Cl)c([N+](=O)[O-])c1	–	–	inactive	–	inactive	inactive	inactive	inactive	inactive	inactive	inactive	inactive	inactive	inactive	inactive	inactive	–	–	–	–
Nc1cccnc1N	–	inactive	–	–	inactive	–	inactive	inactive	inactive	inactive	inactive	inactive	inactive	inactive	inactive	inactive	inactive	inactive	inactive	inactive
C#CCN(C)CCCOc1ccc(Cl)cc1Cl	–	inactive	inactive	inactive	–	–	inactive	inactive	inactive	inactive	inactive	inactive	16.3 µM (active)	inactive	–	inactive	inactive	–	inactive	inactive
c1ccc(-c2ccccc2-c2ccccc2)cc1	–	–	inactive	–	inactive	inactive	inactive	inactive	inactive	inactive	inactive	–	inactive	inactive	inactive	inactive	–	inactive	–	inactive
CCCCCCCC/C=C/CCCOC(C)=O	–	inactive	inactive	–	inactive	–	inactive	inactive	inactive	inactive	inactive	inactive	inactive	inactive	inactive	inactive	–	inactive	inactive	inactive
CCOC(=O)c1ccccc1C(=C1C=C(Br)C(=O)C(Br)=C1)c1cc(Br)c(O)c(Br)c1	–	inactive	inactive	–	inactive	inactive	inactive	inactive	inactive	inactive	inactive	–	–	inactive	–	inactive	inactive	–	–	–
C[C@@H](O[C@H]1OCCN(Cc2n[nH]c(=O)[nH]2)[C@H]1c1ccc(F)cc1)c1cc(C(F)(F)F)cc(C(F)(F)F)c1	–	inactive	inactive	–	inactive	inactive	inactive	inactive	inactive	inactive	inactive	–	–	–	inactive	inactive	inactive	inactive	–	–
